Laboratory results: PubChem BioAssay (NCATS)

Experiment: High-throughput drug toxicity screening in the BPDCN cell line Cal-1 (AID 1224825)
Settings: Cal-1 BPDCN cell viability, qHTS; at 45.8 µM (top of the series) unless noted
Excerpt: Blastic plasmacytoid dendritic cell neoplasm (BPDCN) is a rare, aggressive and largely incurable hematologic malignancy originating from plasmacytoid dendritic cells (pDCs). Although an initial response to chemotherapy is common, BPDCN prognosis is extremely poor and most patients relapse with drug-resistant disease leading to a median overall survival of ~1 year after diagnosis. To explore novel potential therapeutic strategies in BPDCN, we performed a high-throughput drug toxicity screening in BPDCN cell liens, using of a library of 1,912 small molecules, enriched for compounds that are either approved or in early stages of development for cancer therapy.
A total of 500 exponentially growing Cal-1 cells were seeded per well in 5 uL of media (RPMI + Glutamine, without phenol red plus10% FBS and 1X Pen/Strep) into 1536-well solid white high base tissue culture treated Greiner One Bio Plates (789173-F), using a multidrop combi dispenser and a small sterile cassette. Compounds and controls totaling 23nL per well (negative control DMSO and positive control 9.2 uM Bortezomib-final) were immediately added to the plates using a 1536 head pin tool from Kalypsys. The plates were then covered with stainless steel gasket lids from Kalypsys and incubated for 48 hours at 37C under 95% relative humidity with 5% CO2. After 48 hours, the plates were removed and allowed to reach room temperature before 3 uL of Cell Titer Glo reagent (Promega) were added using an Aurora Flying Reagent Dispenser Bioraptor. The plates were then spun at 1000 rpms to remove bubbles and incubated for 15 minutes at room temperature before reading on a ViewLux using a luminescent filter with a 10 second exposure. The relative luciferase units were used to calculated percent activity using DMSO as 100% and Bortezomib as 0%.
Work on `COc1cc2c(cc1-c1c(C)noc1C)ncc1[nH]c(=O)n([C@H](C)c3ccccn3)c12` yielded a viability (% of control) of 7.22%. Compound `CC(C)c1ccc(Cn2ccc3c4c(N)nc(NC5CC5)nc4ccc32)cc1` has a viability (% of control) of 4.41%. For `Cc1nc2cnc3ccc(C#Cc4cccnc4)cc3c2n1-c1ccc(C(C)(C)C#N)cc1`, the viability (% of control) was 16.6%. Work on `CNC(=O)c1nn(C)c2c1C(C)(C)Cc1cnc(Nc3ccc(N4CCN(C)CC4)cc3)nc1-2` yielded a viability (% of control) of 3.8%. `Cc1nc2ccc(CN(C)c3ccc(C(=O)N[C@@H](CCC(=O)O)C(=O)O)s3)cc2c(=O)[nH]1` gave a viability (% of control) of 32.8%. In the case of `CCn1nnc2c(N3CCOCC3)nc(-c3ccc(NC(=O)Nc4ccc(C(=O)N5CCN(C)CC5)cc4)cc3)nc21`, the viability (% of control) is reported as 26.6%. `CC[C@@H]1C(=O)N(C)c2cnc(Nc3ccc(C(=O)NC4CCN(C)CC4)cc3OC)nc2N1C1CCCC1` gave a viability (% of control) of 2.57%. In the case of `CC(=O)OCCN1C(=O)c2c(C)nc3ccc(S(=O)(=O)N4CCOCC4)cc3c2C1=O`, the viability (% of control) is reported as 47.9%. With `CC(C)Nc1cc(C(F)(F)F)cc2nc(NC(=O)c3cccnc3)nn12` the viability (% of control) was 120%. Compound `CCCCCN(CCC12CC3CC(CC(C3)C1)C2)C(=O)NCCCc1ccncc1` has a viability (% of control) of 94.4%. Work on `CN(c1ncccc1CNc1nc(Nc2ccc3c(c2)CC(=O)N3)ncc1C(F)(F)F)S(C)(=O)=O` yielded a viability (% of control) of 4.76%. Work on `O=C(O)[C@H](Cc1c[nH]c2ccccc12)N1C(=O)c2ccccc2C1=O` yielded a viability (% of control) of 104% [at 92.2 µM]. With `COc1cc2c(NC3CCN(C(C)C)CC3)nc(C3CCCCC3)nc2cc1OCCCN1CCCC1` the viability (% of control) was 4.14%. In the case of `COC(=O)c1ccc2c(C(=Nc3ccc(N(C)C(=O)CN4CCN(C)CC4)cc3)c3ccccc3)c(O)[nH]c2c1`, the viability (% of control) is reported as 71.4%. `Cc1cccc(C=NNc2cc(N3CCOCC3)nc(OCCc3ccccn3)n2)c1` gave a viability (% of control) of 63.7%. Work on `Cc1ccc2nc(NC(=O)CSc3nc4c(c(=O)n3-c3ccccc3)SCC4)sc2c1` yielded a viability (% of control) of 15.8%. `CCCNC(=O)Nc1ccc(Oc2ncnc3cc(OC)c(OC)cc23)cc1Cl` gave a viability (% of control) of 92.7%. In the case of `COc1ccc(-c2cc3c(C)nc(N)nc3n(C3CCC(OCCO)CC3)c2=O)cn1` (stereo not given), the viability (% of control) is reported as 3.91%. For `O=C(C=Cc1cccnc1)NCCCCC1CCN(C(=O)c2ccccc2)CC1`, the viability (% of control) was 4.19%. In the case of `Nc1cccc(-c2cc3c(Oc4cccc(O)c4)ncnc3[nH]2)c1`, the viability (% of control) is reported as 9.2%. In the case of `CNC(=O)c1ccc(N2C(=S)N(c3cnc(C#N)c(C(F)(F)F)c3)C(=O)C23CCC3)cc1F`, the viability (% of control) is reported as 3.32%. `CCC(=C(c1ccccc1)c1ccc(OCCN(C)C)cc1)c1ccccc1` gave a viability (% of control) of 23.2%. For `CC(C)(O)CCc1ccc(OCc2cc(-c3cccc(OC(F)F)c3)c3ncccc3c2)cc1`, the viability (% of control) was 75.3%. With `CC(=O)Nc1nc(C)c(-c2ccc(Cl)c(S(=O)(=O)NCCO)c2)s1` the viability (% of control) was 18.7%. With `Cc1ccc(CN2CCNCC2)cc1NC(=O)CNc1ccc(F)c(F)c1` the viability (% of control) was 103%. For `COc1ccc(-n2nc(C(N)=O)c3c2C(=O)N(c2ccc(N4CCCCC4=O)cc2)CC3)cc1`, the viability (% of control) was 104%. `Cc1cc(Nc2ncnc3ccc(-c4ccc(CNCCS(C)(=O)=O)o4)cc23)ccc1Oc1ccn2ncnc2c1` gave a viability (% of control) of 0.85%. For `CCOc1cc2ncc(C#N)c(Nc3ccc(F)c(Cl)c3)c2cc1NC(=O)C=CCN(C)C`, the viability (% of control) was 9.88%. Work on `C#Cc1cccc(Nc2ncnc3cc(OC)c(OCCCCCCC(=O)NO)cc23)c1` yielded a viability (% of control) of 3.6%. Compound `COc1cc2c(Oc3ccc(NC(=O)C4(C(=O)Nc5ccc(F)cc5)CC4)cc3F)ccnc2cc1OCCCN1CCOCC1` has a viability (% of control) of 4.49%. `Cn1c(=O)n(-c2ccc(C(C)(C)C#N)cc2)c2c3cc(-c4cnc5ccccc5c4)ccc3ncc21` gave a viability (% of control) of 11.9%. Compound `COc1c(OCCCN2CCOCC2)ccc2c3n(c(=NC(=O)c4cnc(N)nc4)nc12)CCN3` has a viability (% of control) of 69.2% [at 23.2 µM]. `Cn1cc(-c2[nH]c3cc(NC(=O)[C@H](N)C4CCCCC4)cc4c3c2C=NNC4=O)cn1` gave a viability (% of control) of 4.56%. For `Cc1cn2c(-c3cn[nH]c3)cnc2c(Nc2ccc(C(=O)N3CCNCC3)cc2F)n1`, the viability (% of control) was 28.2%. In the case of `O=C(Nc1nc2cccc(-c3ccc(CN4CCS(=O)(=O)CC4)cc3)n2n1)C1CC1`, the viability (% of control) is reported as 9.42%. Work on `COc1cc(C(=O)NS(=O)(=O)c2ccccc2C)ccc1Cc1cn(C)c2ccc(NC(=O)OC3CCCC3)cc12` yielded a viability (% of control) of 4.45%. In the case of `Fc1cc(-c2cccc3ncc(-c4cnn(C5CCNCC5)c4)nc23)cc(F)c1CN1CCOCC1`, the viability (% of control) is reported as 5.7%. In the case of `CCCCc1nc2cc(C=CC(=O)NO)ccc2n1CCN(CC)CC`, the viability (% of control) is reported as 7.58%. In the case of `Cc1coc2c1C(=O)C(=O)c1c-2ccc2c1CCCC2(C)C`, the viability (% of control) is reported as 83.1%. With `COc1ccc(CC2SC(=O)NC2=O)cc1C(=O)NCc1ccc(C(F)(F)F)cc1` (stereo not given) the viability (% of control) was 84.9%.
